Data reported in PubChem BioAssay (NCATS).
Several values for one entry are separate records, joined by “and”; a condition that tells them apart may be missing. Identical values can stand only once. Results filed as inconclusive are left out. Where a call stands in place of a potency, no number is given. The source holds several records for some structures; these can differ, active in one and inactive in another. Activity calls are given as the source filed them. Unless noted, the call rests on the fitted dose curve; in most records, active means well fitted curve in the direction sought with a large enough effect; inconclusive means small, poorly fitted or top-dose-only effect, or another doubt; inactive means no such curve, though single readings can be large; an effect the other way counts as inactive or inconclusive.

Legend:
[1] = target: Thyroid hormone receptor beta (Homo sapiens) (UniProt P10828); assay: qHTS assay for small molecule antagonists of thyroid hormone receptor beta signaling (AID 588547; active means well fitted inhibition curve with a large enough effect in the signal ratio, with a control signal flat, not every such curve was filed as active; the % refers to the signal ratio;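 further: cells stimulated with 0.4 nM T3 agonist during compound exposure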); conditions: TR-UAS-bla HEK293, beta-lactamase ratio, antagonist mode, 18 h
Chain of Thyroid hormone receptor beta (Homo sapiens) (P10828 whole entry, looked up): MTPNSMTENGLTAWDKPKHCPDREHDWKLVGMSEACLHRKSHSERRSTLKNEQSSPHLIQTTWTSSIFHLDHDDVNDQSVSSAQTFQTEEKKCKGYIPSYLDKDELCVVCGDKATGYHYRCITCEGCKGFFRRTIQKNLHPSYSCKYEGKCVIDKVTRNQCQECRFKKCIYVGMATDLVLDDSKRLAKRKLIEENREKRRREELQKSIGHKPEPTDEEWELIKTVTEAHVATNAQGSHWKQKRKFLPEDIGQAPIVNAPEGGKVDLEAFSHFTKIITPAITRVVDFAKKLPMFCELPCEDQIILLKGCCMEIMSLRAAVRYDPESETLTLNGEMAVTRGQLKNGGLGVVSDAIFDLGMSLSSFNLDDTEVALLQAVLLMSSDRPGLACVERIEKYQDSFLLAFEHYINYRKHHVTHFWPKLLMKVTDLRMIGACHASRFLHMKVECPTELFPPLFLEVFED
Procedure, shortened: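 TR-UAS-bla GripTite HEK293 cells in 2% charcoal/dextran FBS medium were preincubated 4 h at 37 C, given compound (0.59 nM to 92 uM) plus 0.4 nM T3 (final) for 18 h, then CCF4 for 2 h at RT; Hill fit gave IC50.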

[2] = target: Voltage-gated inwardly rectifying potassium channel KCNH2 (Homo sapiens) (UniProt Q12809); assay: qHTS Assay for Small Molecule Inhibitors of the Human hERG Channel Activity (AID 588834); conditions: U2OS BacMam hERG, FluxOR thallium flux fluorescence; series mostly up to 46.1 µM;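 further: lower thallium flux fluorescence means stronger hERG block; nearly all actives have a fitted effect of over 50% in size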; further: potency means the concentration at half of the fitted maximal effect
Chain of Voltage-gated inwardly rectifying potassium channel KCNH2 (Homo sapiens) (Q12809 whole entry, looked up): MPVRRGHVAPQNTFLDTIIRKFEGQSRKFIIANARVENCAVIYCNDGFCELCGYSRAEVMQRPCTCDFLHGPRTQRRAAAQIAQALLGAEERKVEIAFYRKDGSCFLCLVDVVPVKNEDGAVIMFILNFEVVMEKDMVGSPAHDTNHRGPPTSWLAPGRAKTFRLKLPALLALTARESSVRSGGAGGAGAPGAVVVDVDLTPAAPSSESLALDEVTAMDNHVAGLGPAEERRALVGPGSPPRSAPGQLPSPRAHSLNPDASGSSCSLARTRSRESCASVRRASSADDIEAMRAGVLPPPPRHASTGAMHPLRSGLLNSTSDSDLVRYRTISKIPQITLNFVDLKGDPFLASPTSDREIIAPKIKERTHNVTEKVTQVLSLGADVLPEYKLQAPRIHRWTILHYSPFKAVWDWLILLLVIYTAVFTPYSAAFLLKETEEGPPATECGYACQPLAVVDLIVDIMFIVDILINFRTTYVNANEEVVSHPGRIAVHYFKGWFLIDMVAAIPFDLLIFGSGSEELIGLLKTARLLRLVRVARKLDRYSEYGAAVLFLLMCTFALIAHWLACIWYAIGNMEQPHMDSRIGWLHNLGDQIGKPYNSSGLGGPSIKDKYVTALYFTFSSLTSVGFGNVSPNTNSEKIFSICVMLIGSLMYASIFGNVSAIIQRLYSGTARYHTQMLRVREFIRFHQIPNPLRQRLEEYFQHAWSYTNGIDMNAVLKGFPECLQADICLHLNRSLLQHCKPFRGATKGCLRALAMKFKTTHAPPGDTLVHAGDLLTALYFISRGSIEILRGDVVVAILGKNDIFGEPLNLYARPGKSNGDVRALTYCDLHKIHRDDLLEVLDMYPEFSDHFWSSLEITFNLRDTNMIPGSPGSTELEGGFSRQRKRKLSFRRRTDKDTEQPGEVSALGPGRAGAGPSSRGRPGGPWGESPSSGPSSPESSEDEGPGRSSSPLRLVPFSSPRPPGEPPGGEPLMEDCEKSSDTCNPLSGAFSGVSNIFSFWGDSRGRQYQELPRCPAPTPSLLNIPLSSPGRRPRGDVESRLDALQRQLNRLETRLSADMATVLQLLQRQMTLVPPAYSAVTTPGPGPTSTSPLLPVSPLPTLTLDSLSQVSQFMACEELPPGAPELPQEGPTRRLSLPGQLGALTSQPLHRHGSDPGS
Procedure, shortened: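 Thallium serves as surrogate for K+ influx through BacMam-delivered hERG in U2OS cells. Compounds are added for about 10 minutes after dye loading; stimulation buffer then starts flux, monitored kinetically on FDSS.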

[3] = target: Luciferin 4-monooxygenase (Photinus pyralis) (UniProt P08659); assay: Biochemical firefly luciferase enzyme assay for NPC (AID 624030); further: nearly all actives have a fitted effect of over 70% in size; further: potency means the concentration at half of the fitted maximal effect; conditions: purified P. pyralis luciferase, luminescence, 5 min; series mostly up to 58.6 µM
Chain of Luciferin 4-monooxygenase (Photinus pyralis) (P08659 whole entry, looked up): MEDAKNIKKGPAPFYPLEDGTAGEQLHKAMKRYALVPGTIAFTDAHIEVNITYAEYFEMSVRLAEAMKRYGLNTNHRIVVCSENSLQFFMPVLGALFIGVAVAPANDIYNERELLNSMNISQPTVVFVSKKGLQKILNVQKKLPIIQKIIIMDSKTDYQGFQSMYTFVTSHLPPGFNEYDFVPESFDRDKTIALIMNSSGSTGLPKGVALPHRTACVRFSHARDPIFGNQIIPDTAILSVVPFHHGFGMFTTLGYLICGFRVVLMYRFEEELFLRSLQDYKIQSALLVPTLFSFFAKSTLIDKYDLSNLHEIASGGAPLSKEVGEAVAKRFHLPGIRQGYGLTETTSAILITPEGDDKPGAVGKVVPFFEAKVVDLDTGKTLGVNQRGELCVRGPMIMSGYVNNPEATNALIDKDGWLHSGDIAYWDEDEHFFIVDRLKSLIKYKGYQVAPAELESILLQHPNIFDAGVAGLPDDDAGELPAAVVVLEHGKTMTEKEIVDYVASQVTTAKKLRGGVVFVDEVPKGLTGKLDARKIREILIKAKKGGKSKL
Procedure, shortened: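 Counter-screen for direct inhibition of the luciferase enzyme by approved-drug library compounds, run at 10 nM enzyme in 50 mM Tris acetate (final). Luminescence was read within 5 min of enzyme-buffer addition and normalized to PTC124 versus DMSO (0%).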

[4] = S16 Schwann cell viability assay (CellTiter-Glo assay) (AID 624031); conditions: S16 rat Schwann cells viability, 24 h; series mostly up to 57.5 µM;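 further: native untransfected S16 rat Schwann cells; cellular ATP luminescence as a viability measure; nearly all actives have a fitted effect of over 70% in size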
Procedure, shortened: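 Parental S16 cells, 24 h compound, 37 °C. ATP-luminescence viability; DMSO = 0% activity, empty wells as reference; curves classified by fit quality and efficacy.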

[5] = S16 Schwann cell PMP22 intronic element beta-lactamase assay (AID 624044; calls by dose curve; further: nearly all actives have a fitted effect of over 15% in size; further: potency means the concentration at half of the fitted maximal effect); conditions: S16 rat Schwann cells, PMP22 element beta-lactamase FRET, 24 h; series mostly up to 38.3 µM
Procedure, shortened: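 Beta-lactamase reporter under a PMP22 intronic regulatory element in stable S16 rat Schwann cells; 24 h compound exposure. 460 nm blue signal normalized between DMSO (0%) and potassium clavulanate, with 535 nm FRET tracking viability; curves classed by r2 and response.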

[6] = S16 Schwann cell PMP22 intronic element firefly luciferase assay (AID 624032); conditions: S16 rat Schwann cells, PMP22 element FLuc, 24 h; series mostly up to 57.5 µM; further: nearly all actives have a fitted effect of over 30% in size; further: potency means the concentration at half of the fitted maximal effect
Procedure, shortened: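 Rat S16 Schwann cells stably carrying a PMP22 intronic element-driven Fluc reporter were seeded overnight, then exposed to compounds for 24 h at 37 °C. Luminescence was normalized to PTC124 (positive control) and DMSO (0% activity).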

## CC1(C)OC[C@@H]2O[C@@]3(C(=O)O)OC(C)(C)O[C@H]3[C@@H]2O1
[1]
  activity change % (negative = inhibition): -3.12% (inactive)
[2]
  Potency: inactive

## CCCCOC(=O)CC(CC(=O)OCCCC)(OC(C)=O)C(=O)OCCCC
[1]
  activity change % (negative = inhibition): 12.8% (inactive)

## CCCCCCCCCCCCCCCC(=O)O
[1]
  activity change % (negative = inhibition): 13.6% (inactive)
[2]
  Potency: inactive
[3]
  Potency: inactive
[4]
  Potency: inactive
[5]
  Potency: inactive

## NS(=O)(=O)c1cc2c(cc1Cl)NC(CC1CCCC1)NS2(=O)=O (centres undefined)
[2]
  Potency: inactive

## CCOc1ccc(NC(C)=O)cc1
[1]
  activity change % (negative = inhibition): 4.97% (inactive)
[2]
  Potency: inactive
[3]
  Potency: inactive
[4]
  Potency: inactive
[6]
  Potency: inactive

## CC(C)(C)CC(C)(C)c1ccc(O)c(-n2nc3ccccc3n2)c1
[1]
  activity change % (negative = inhibition): -12.9% (inactive)
[2]
  Potency: inactive
[3]
  Potency: inactive
[4]
  Potency: inactive
[6]
  Potency: inactive

## CCC(Cc1c(I)cc(I)c(N)c1I)C(=O)O (centres undefined)
[2]
  Potency: inactive

## COc1ccc(C(=O)c2ccccc2)c(O)c1
[1]
  activity change % (negative = inhibition): -24% (inactive) and 5.53% (inactive)
[2]
  Potency: 35500 nM (active)
[4]
  Potency: inactive
[6]
  Potency: inactive

## CCCCCCCCCCCCCCCCO
[1]
  activity change % (negative = inhibition): 11.7% (inactive)
[2]
  Potency: inactive
[3]
  Potency: inactive
[4]
  Potency: inactive
[6]
  Potency: inactive

## NCCNc1cccc2ccccc12
[1]
  activity change % (negative = inhibition): -5.49% (inactive)
[2]
  Potency: inactive
[3]
  Potency: inactive
[5]
  Potency: inactive

## O=C(N/N=C/c1ccc([N+](=O)[O-])o1)c1ccc(O)cc1
[2]
  Potency: inactive

## CCCCCCCCOc1ccc(C(=O)c2ccccc2)c(O)c1
[1]
  activity change % (negative = inhibition): -1.54% (inactive)
[2]
  Potency: inactive
[3]
  Potency: inactive
[4]
  Potency: inactive

## NC(=O)c1ccccc1O
[1]
  activity change % (negative = inhibition): -15.4% (inactive)
[2]
  Potency: inactive
[3]
  Potency: inactive
[4]
  Potency: inactive
[6]
  Potency: inactive

## CCCCC(CC)COC(=O)c1ccc(N(C)C)cc1 (centres undefined)
[1]
  activity change % (negative = inhibition): -0.537% (inactive) and 3.83% (inactive)
[2]
  Potency: inactive and 28.2 µM (active)
[3]
  Potency: inactive
[4]
  Potency: inactive
[6]
  Potency: inactive
[5]
  Potency: inactive

## CCCCCCCC/C=C\CCCCCCCCN
[1]
  activity change % (negative = inhibition): -4.57% (inactive)
[2]
  Potency: inactive
[3]
  Potency: inactive
[4]
  Potency: inactive
[6]
  Potency: inactive

## CCC1NC(=O)c2cc(S(N)(=O)=O)c(Cl)cc2N1 (centres undefined)
[2]
  Potency: inactive

## C#C[C@]1(O)CC[C@H]2[C@@H]3[C@H](C)CC4=C(CCC(=O)C4)[C@H]3CC[C@@]21C
[2]
  Potency: inactive

## OC[C@H]1O[C@@H]2O[C@H]3[C@H](O)[C@@H](O)[C@@H](O[C@H]4[C@H](O)[C@@H](O)[C@@H](O[C@H]5[C@H](O)[C@@H](O)[C@@H](O[C@H]6[C@H](O)[C@@H](O)[C@@H](O[C@H]7[C@H](O)[C@@H](O)[C@@H](O[C@H]8[C@H](O)[C@@H](O)[C@@H](O[C@H]1[C@H](O)[C@H]2O)O[C@@H]8CO)O[C@@H]7CO)O[C@@H]6CO)O[C@@H]5CO)O[C@@H]4CO)O[C@@H]3CO
[1]
  activity change % (negative = inhibition): 2.69% (inactive)
[2]
  Potency: inactive
[3]
  Potency: inactive
[4]
  Potency: inactive
[6]
  Potency: inactive

## CC1(COc2ccc(CC3SC(=O)NC3=O)cc2)CCCCC1 (centres undefined)
[1]
  activity change % (negative = inhibition): -31.9% (inactive)
[3]
  Potency: 16100 nM (active)
[4]
  Potency: inactive
[6]
  Potency: inactive
[5]
  Potency: inactive

## CCCN(CCC)S(=O)(=O)c1ccc(C(=O)O)cc1
[1]
  activity change % (negative = inhibition): 8.08% (inactive) and 3.53% (inactive)
[2]
  Potency: inactive
[3]
  Potency: inactive
[4]
  Potency: inactive
[6]
  Potency: inactive

## CCOc1ccccc1C(N)=O
[1]
  activity change % (negative = inhibition): 7.81% (inactive)
[2]
  Potency: inactive
[3]
  Potency: inactive
[4]
  Potency: inactive
[6]
  Potency: inactive

## CC(=O)OCC1=C(C(=O)O)N2C(=O)[C@@H](NC(=O)CSc3ccncc3)[C@H]2SC1
[2]
  Potency: inactive

## COc1ccc(C(Cl)=C(c2ccc(OC)cc2)c2ccc(OC)cc2)cc1
[1]
  activity change % (negative = inhibition): -9.92% (inactive)
[2]
  Potency: inactive
[3]
  Potency: inactive
[4]
  Potency: inactive
[6]
  Potency: inactive

## CCCCN1C[C@H](O)[C@@H](O)[C@H](O)[C@H]1CO
[2]
  Potency: inactive

## CN(C)C(=O)Nc1ccc(Cl)c(Cl)c1
[1]
  activity change % (negative = inhibition): -2.96% (inactive)
[2]
  Potency: inactive
[3]
  Potency: inactive
[4]
  Potency: inactive
[6]
  Potency: inactive

## O=C(O)c1ccc(S(=O)(=O)N(Cl)Cl)cc1
[1]
  activity change % (negative = inhibition): 9.05% (inactive)
[2]
  Potency: inactive
[3]
  Potency: inactive
[4]
  Potency: inactive
[6]
  Potency: inactive

## CC(=O)O[C@]1(C(C)=O)CC[C@H]2[C@@H]3C=C(C)C4=CC(=O)CC[C@]4(C)[C@H]3CC[C@@]21C
[2]
  Potency: inactive

## O=[N+]([O-])c1ccc(/C=N\O)o1
[2]
  Potency: inactive

## C[C@]12CCC(=O)C=C1C=C[C@@H]1[C@@H]2CC[C@@]2(C)[C@H]1CC[C@@]21CCC(=O)O1
[2]
  Potency: inactive

## CC(C)n1c(/C=C/[C@@H](O)C[C@@H](O)CC(=O)O)c(-c2ccc(F)cc2)c2ccccc21
[2]
  Potency: inactive

## C=C[C@@]1(C)CC(=O)[C@]2(O)[C@@]3(C)[C@@H](O)CCC(C)(C)[C@@H]3[C@H](O)[C@H](OC(C)=O)[C@@]2(C)O1
[1]
  activity change % (negative = inhibition): 10.4% (inactive)
[2]
  Potency: inactive
[3]
  Potency: inactive
[6]
  Potency: 361 nM (active)
[5]
  Potency: 707 nM (active)

## O=C1OC(CN2CCOCC2)CN1/N=C/c1ccc([N+](=O)[O-])o1 (centres undefined)
[2]
  Potency: inactive

## CC(C(=O)O)c1cccc(Oc2ccccc2)c1 (centres undefined)
[2]
  Potency: inactive

## COc1ccc(S(=O)(=O)N2c3ccc(Cl)cc3[C@@](O)(c3ccccc3Cl)[C@H]2C(=O)N2CCC[C@@H]2C(N)=O)cc1OC
[2]
  Potency: inactive

## CC[C@]12CCCN3CCc4c(n(c5ccccc45)C(=O)C1)[C@@H]32
[2]
  Potency: 447 nM (active)

## COc1cc(O)c(C(=O)c2ccccc2)cc1S(=O)(=O)O
[4]
  Potency: inactive

## O=C(O)Cc1csc(-c2ccc(Cl)cc2)n1
[2]
  Potency: inactive
[3]
  Potency: inactive
[4]
  Potency: inactive

## COc1cc(NS(=O)(=O)c2ccc(N)cc2)ncn1
[2]
  Potency: inactive
[3]
  Potency: inactive
[4]
  Potency: inactive
[6]
  Potency: inactive

## c1ccc(-c2nc[nH]c2-c2ccccc2)cc1
[2]
  Potency: inactive
[3]
  Potency: inactive
[4]
  Potency: inactive
[6]
  Potency: inactive

## CCOC(=O)C(C#N)=C(c1ccccc1)c1ccccc1
[2]
  Potency: inactive
[3]
  Potency: inactive
[4]
  Potency: inactive

## CCCCNC(=O)NS(=O)(=O)c1ccc(N)cc1
[2]
  Potency: inactive
[3]
  Potency: inactive
[4]
  Potency: inactive
[6]
  Potency: inactive

## CC(=O)N[C@@H](CCC(=O)O)C(=O)O
[2]
  Potency: inactive
[3]
  Potency: inactive
[4]
  Potency: inactive
[6]
  Potency: inactive
